MOR-DOR ag – OPRM1-OPRD1 heterodimerization agonism; P35372+P41143; activation, % at 9.3 µM; AID 504326; actives 0.3% (n = 340,000); cells, luminescence; in the data active means activation above about 18%;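 further: 0% = vehicle-treated cells and 100% = reference agonist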
Target sequence (P35372 whole entry, looked up): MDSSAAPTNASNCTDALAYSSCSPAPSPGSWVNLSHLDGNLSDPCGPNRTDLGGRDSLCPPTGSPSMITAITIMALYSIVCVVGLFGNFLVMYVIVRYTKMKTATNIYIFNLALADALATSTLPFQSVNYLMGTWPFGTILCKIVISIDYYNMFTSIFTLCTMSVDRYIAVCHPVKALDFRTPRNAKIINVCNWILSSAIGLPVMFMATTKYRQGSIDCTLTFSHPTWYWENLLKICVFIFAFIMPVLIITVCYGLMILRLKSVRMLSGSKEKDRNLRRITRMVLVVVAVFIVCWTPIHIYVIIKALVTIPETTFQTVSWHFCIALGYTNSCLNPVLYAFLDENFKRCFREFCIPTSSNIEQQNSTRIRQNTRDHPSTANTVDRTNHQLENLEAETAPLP
Target sequence (P41143 whole entry, looked up): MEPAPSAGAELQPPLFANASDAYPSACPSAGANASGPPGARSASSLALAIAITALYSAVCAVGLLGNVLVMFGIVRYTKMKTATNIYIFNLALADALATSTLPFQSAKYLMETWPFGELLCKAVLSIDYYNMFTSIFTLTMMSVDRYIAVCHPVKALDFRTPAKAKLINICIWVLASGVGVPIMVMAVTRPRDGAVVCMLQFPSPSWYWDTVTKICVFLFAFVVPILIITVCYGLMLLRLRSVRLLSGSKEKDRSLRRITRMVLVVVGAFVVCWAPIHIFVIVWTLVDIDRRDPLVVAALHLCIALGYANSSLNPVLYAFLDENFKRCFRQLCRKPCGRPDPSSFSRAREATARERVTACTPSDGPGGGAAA
HTR5A ag – counter-screen for OPRM1-OPRD1 agonists: human HTR5A agonism; P47898; HTR5A agonist assay, luminescence, cell-based; activation, % at 9.3 µM; actives 0.61% (n = 340,000); in the data active means activation mostly above about 9.5%, no sharp cut-off; inactive means mostly below about 7.6%;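 further: 0% = cells with vehicle only and 100% = reference agonist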
HTR5A inv ag – counter-screen for OPRM1-OPRD1 inverse agonists: human HTR5A inverse agonism; P47898; HTR5A cell line, luminescence; inhibition, % at 9.3 µM; actives 0.083% (n = 340,000); in the data active means inhibition mostly above about 23%, no sharp cut-off; inactive means mostly below about 18%;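 further: 0% = cells with DMSO and 100% = no-cell wells with DMSO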
MOR-DOR inv ag – mu-delta opioid heterodimer inverse agonism | P35372+P41143 | actives 0.21% (n = 340,000) | AID 504357 | cell-based MOR-DOR heterodimer luminescence | inhibition, % at 9.3 µM; in the data active means inhibition above about 22%, passing the limit was not always enough;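 further: 0% = cells with DMSO and 100% = wells without cells with DMSO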
Starred values were filed as active, the others as inactive. Only some compounds are listed: those with a hit (about 1.1% of all), similar ones and a draw of the others.

SMILES | MOR-DOR ag | HTR5A ag | HTR5A inv ag | MOR-DOR inv ag
CN(C)c1cccc(NC(=O)CCc2ccccc2)c1 | 16 | 5 | -29 | -67
Cc1nn(C(=O)c2ccco2)c(C)c1Sc1ccccc1 | 1 | 11* | 10 | -4
Cc1ccc(NC(=O)CN2CCN(c3ccccn3)CC2)cc1S(=O)(=O)N(C)C | 3 | 9.4* | -26 | -17
Cc1ccccc1C(=O)N1CCC(C(=O)N2CCCc3ccccc32)CC1 | 0 | 2 | -4 | -1
COc1ccc(-c2cc(-c3ccccc3)c(C#N)c(SCC(=O)O)n2)cc1 | -4 | 8 | 1 | 20
COc1ccc(C)c2sc(N(CCCN(C)C)C(=O)c3ccc(S(=O)(=O)N4CCc5ccccc5C4)cc3)nc12 | 30* | 21* | -18 | -148
Cc1ccc(C(O)C(=O)c2ccco2)cc1 (stereo unspecified) | -3 | -3 | 13 | 15
CCOc1ccc(C(=O)N2CCN(Cc3ccccc3)CC2)cc1 | -1 | -4 | 14 | 3
COc1ccc(C(=O)SC2=NCCS2)cc1 | 2 | 12* | -13 | -12
COc1ccc(CNc2ncc(-c3cccc([N+](=O)[O-])c3)n2C)c(OC)c1OC | -1 | -4 | -17 | 3
CSc1nc(N)nc(SCC(=O)C23CC4CC(CC(C4)C2)C3)c1C#N | 9 | 12* | -34 | -47
COc1ccccc1CNC(=O)Cn1cccc1C(=O)c1ccccc1C | 0 | 1 | -1 | 0
COc1cc(Cl)c(CNC[C@H]2O[C@@H](n3cnc4c(N)ncnc43)[C@H](O)[C@@H]2O)c(Cl)c1O | -2 | -1 | 2 | 8
CCOC(=O)C1(CCOC)CCN(Cc2ccc(COC)o2)CC1 | 0 | 12* | -5 | -1
CCN1CCCC1CNS(=O)(=O)c1ccc(Cl)c(C(F)(F)F)c1 (stereo unspecified) | -3 | 13* | 22 | 14
CCN1CCN(c2nnc(-c3ccc(C)cc3)c3ccccc23)CC1 | -2 | 2 | -9 | 10
CC(C)(C)OC(=O)N1CCC[C@H]1C(=O)Nc1ccc(Br)cc1 | -2 | 0 | -1 | 7
Cc1cc(NC(=O)COc2ccc3ccccc3c2Br)no1 | 2 | 12* | -43 | -13
O=C(COc1ccccc1Cl)Nc1ccc(NC(=O)c2ccco2)cc1 | -3 | -1 | 2 | 14
O=C1NC[C@@H](c2ccccc2)OC(=O)[C@@H](Cc2ccc(F)cc2)C/C=C\C[C@@H]1CC(=O)N(CCO)Cc1ccccc1 | -7 | -19 | 48* | 37*
Nc1nc(Br)c2ccccc2c1-c1ccccc1 | 5 | 4 | -12 | -27
Cc1ccccc1C(=O)c1c[nH]c(C(=O)NCc2ccco2)c1 | -1 | -2 | 5 | 5
CCN(CC)c1ccc(N=C2C(=O)Nc3ccccc32)cc1 | -5 | -3 | 10 | 24
CC[C@]12c3[nH]c4cc(-c5ccco5)ccc4c3CCN1C(=O)[C@@H](CC(=O)NCc1cccc(C(F)(F)F)c1)C[C@@H]2C(=O)N1CCN(C(=O)c2ccco2)CC1 | 0 | 3.5* | -12 | -1
CCc1ccc(CNC(=O)C(=O)NCC2CCCO2)cc1 (stereo unspecified) | 1 | 2 | -6 | -3
SMILES | MOR-DOR ag | HTR5A ag | HTR5A inv ag | MOR-DOR inv ag
O=C(OCc1nc2ccccc2s1)c1ccc([N+](=O)[O-])o1 | 9 | 20* | -24 | -55
CCOc1cc(N2CCOCC2)c(OCC)cc1NC(=O)CN1C(=O)NC(Cc2ccccc2)C1=O (stereo unspecified) | 0 | 2 | -8 | 2
O=C(CN1C(=O)NC2(CCc3ccccc32)C1=O)NCC(=O)Nc1ccc(F)cc1 (stereo unspecified) | 1 | -2 | 6 | -3
COC(=O)C(NS(=O)(=O)c1ccccc1Br)C(C)C (stereo unspecified) | 1 | 14* | -13 | -7
Cc1nn(-c2ccccc2)c(N)c1N=Nc1ccc(Cl)cc1 | 1 | 11* | -30 | -6
CC(C)(C)c1ccc(OCc2ccc(C(=O)N/N=C/c3ccc(O)c(O)c3)cc2)cc1 | 5 | 8.8* | -22 | -24
COc1ccc(/C=C2\C(=O)NC(=O)c3ccccc32)cc1OC | 0 | 4 | -15 | 1
O=C(OCCN1CCN(C2=NS(=O)(=O)c3ccccc32)CC1)c1ccccc1F | -6 | 2 | 11 | 20
O=C1Nc2ccccc2C1=Nc1ccc(Cl)cc1 | -14 | -4 | 14 | 64*
CC(=O)N(C(C)=O)N1C(=O)c2cccc3c(N4CCOCC4)ccc(c23)C1=O | -3 | 11* | -30 | 15
COc1ccc(S(=O)(=O)N2CCCCCC2)cc1C(=O)N(C)CC(=O)Nc1ccccc1Br | 0 | -1 | 4 | -1
CC(OC(=O)CNS(=O)(=O)c1ccc(C#N)cc1)C(=O)Nc1ccc(Cl)cn1 (stereo unspecified) | -1 | 11* | 2 | 8
Cc1ccc(NC(=O)C(C)OC(=O)COc2cccc(C(F)(F)F)c2)cc1 (stereo unspecified) | 2 | -2 | 7 | -12
CCN(c1ccccc1)S(=O)(=O)c1ccc2c(c1)CCCN2C(C)=O | -1 | 11* | 15 | 6
COc1cccc(NC(=O)CSCC(=O)O)c1 | -2 | 14* | -31 | 9
O=C(Nc1ccccc1C(=O)O)c1ccccc1 | 0 | -3 | -11 | 0
CC(C)N(CC(N)=O)C(=O)c1sc2cc(F)ccc2c1Cl | 1 | 13* | -22 | -3
CC1(C)Cc2c(c(N3CCOCC3)nc3snc(NC(=O)c4ccccc4)c23)CO1 | 1 | 12* | -34 | -9
O=C(CN1CCN(c2ccccc2O)CC1)Nc1ccc([N+](=O)[O-])cc1Br | 4 | 11* | -31 | -21
CC1=NNC(=O)/C1=C\c1cn(-c2ccccc2)nc1-c1ccc(F)cc1 | 7 | 17* | -46 | -34
CC(=O)Nc1sc(N/N=C/c2ccc(O)cc2)nc1-c1ccc(C)cc1 | -1 | 0 | 0 | 4
CCN1CCN(Cc2ccc(NC(=O)c3cc(NC(=O)c4cnn(-c5ccccc5)c4N)cc(OC)c3)cc2C(F)(F)F)CC1 | 0 | 12* | -18 | 1
COc1ccc(CNC(=O)c2cc(=O)c3cc(C)c(C)cc3o2)cc1 | -2 | 10* | -36 | 9

High-throughput results deposited in PubChem by The Scripps Research Institute Molecular Screening Center.
